Compound activity as filed in PubChem BioAssay.
The list is not random: actives were taken first. Their share in the collection is about 0.47%.
CCT modulator = High-Throughput Screening for Modulators of Cytosolic Chaperonin Activity; purified chaperonin ATPase assay, HTRF ADP detection, 30 min; activity change, % (no concentration beside the values), hits read low; hit rate 0.3% among 360,000; AID 651819, 2012; in the data active = activity change below about -30%
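We incubate TRiC, 40 or 20 nM final, with library compounds at 76 uM and 10 uM ATP for 30 min at 37 °C. ADP formed is detected with Transcreener HTRF reagents after 30 min at room temperature.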
AT treatment = qHTS Assay for Identifying a Potential Treatment of Ataxia-Telangiectasia. hit rate 0.19% among 320,000. Potency, µM (doses to about 57.5 µM), hits mostly activators. F2112 A-T fibroblasts, KAP-1 phosphorylation AlphaLISA; neocarzinostatin DNA damage 30 min before lysis; note: nearly all actives have a fitted effect of over 45% in size
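hTERT-immortalized A-T patient fibroblasts (F2112), 500 cells/well in OPTI-MEM, 1% FBS, got compounds for 60 min, then NCS for 30 min at 37C. Lysates were then assayed for phospho-KAP-1 by AlphaLISA (anti-pKAP1 donor, anti-KAP1 acceptor beads), 6 hr at 25C.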
Apoferritin bind = qHTS Assay for Identification of Novel General Anesthetics. AID 485281, 2010. Potency, µM (top dose mostly 77.5 µM), most hits filed as inhibitors. apoferritin/1-aminoanthracene competitive binding, fluorescence. hit rate 0.074% among 350,000; note: nearly all actives have a fitted effect of over 20% in size
Target sequence (P02791 2-175 limits assumed): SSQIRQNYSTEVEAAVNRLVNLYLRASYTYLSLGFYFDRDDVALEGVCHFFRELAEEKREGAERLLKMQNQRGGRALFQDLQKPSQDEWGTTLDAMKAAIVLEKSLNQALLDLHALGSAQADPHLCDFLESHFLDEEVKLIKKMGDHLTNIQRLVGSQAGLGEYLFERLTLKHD
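Read-out: endpoint 1-AMA fluorescence, excitation 380 nm and emission 535 nm, after compounds sit 10 min at room temperature with 10 uM horse-spleen apoferritin in 50% saturated 1-AMA/PBS. Values come from four-parameter Hill fits.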
MmCpn inh = Inhibitors of TCP-1 ring complex (TRiC) of Methanococcus maripaludis (MmCpn): qHTS | Potency, µM (titrated, usually from 76.9 µM), usual class: inhibitors | purified Mm-Cpn ATPase, ADP Transcreener TR-FRET | Chaperonin Mm-Cpn (Methanococcus maripaludis) | AID 504842, 2011 | hit rate 0.031% among 330,000; note: nearly all actives have a fitted effect of over 80% in size
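Purified archaeal chaperonin (25 nM final) was preincubated with compound for 10 min at 37°C, then ATP (10 uM final) was added for 30 min at 37°C in Tris pH 7.4/KCl/MgCl2/DTT buffer. ADP was quantified by HTRF Transcreener TR-FRET.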
Of the large screens only hits and unclear results are named; the others gave an inactive call. Unless noted, calls come from the whole dose curve; as a rule, active = well fitted curve in the direction sought with a large enough effect; inconclusive = small, poorly fitted or top-dose-only effect, or another doubt; inactive = no such curve, though single readings can be large; an effect the other way counts as inactive or inconclusive.

CCCC(O)(c1ccc(CC)cc1)C(CN1CCOCC1)c1ccccc1 (stereo unspecified)	AT treatment 32µM
Cc1ccc(C)c(NC(=O)Cn2nnc(-c3ccc(N4CCOCC4)cc3)n2)c1	CCT modulator -79
Cc1cccc2c(=O)cc(CSc3ccccc3NC(=O)c3cccc(F)c3)[nH]c12	none (no result: CCT modulator, AT treatment, MmCpn inh)
O=C(CSc1nnnn1Cc1ccccc1)N1CCN(c2ccccc2)CC1	CCT modulator -37
C=C1C=C(C(F)F)n2ncc(C(=O)Nc3ccc(C(C)CC)cc3)c2N1 (stereo unspecified)	none (no result: CCT modulator, AT treatment, Apoferritin bind)
CCN1c2ccccc2-c2nc(SCC(=O)Nc3c(C)cc(C)cc3C)ncc2S1(=O)=O	none (no result: CCT modulator, AT treatment, MmCpn inh)
COc1ccccc1NC(=O)Nc1cccc(C(=O)O)c1	CCT modulator -50
Nc1ccc(O)cc1C(=O)OCC(=O)C12CC3CC(CC(C3)C1)C2	Apoferritin bind 32µM
CCC(=O)N1CCc2cc(Br)cc(S(=O)(=O)CCC(=O)Nc3cccc(C)c3C)c21	none (no result: CCT modulator, AT treatment, MmCpn inh)
Cc1cccc(N2CCN(C(=O)C3CCN(Cc4nc(-c5ccc(Cl)cc5)oc4C)CC3)CC2)c1C	none (no result: CCT modulator, AT treatment, MmCpn inh)
CCC(Cn1nnc2ccccc2c1=O)NC(=O)Nc1cccc(C)c1C (stereo unspecified)	none (no result: CCT modulator, AT treatment, MmCpn inh)
Cc1ccc(-c2nc3cnccn3c2Nc2c(C)cccc2C)o1	AT treatment 16µM
COc1ccc(C)cc1NC(=O)c1cc2c(=O)n(Cc3cccnc3)ccc2nc1C	none (no result: CCT modulator, AT treatment, MmCpn inh)
Cc1ccc(CCNS(=O)(=O)c2cnc[nH]2)cc1	CCT modulator -39
CCOC(=O)CSc1nc2ccc(NC(=O)COc3ccccc3C)cc2s1	none (no result: CCT modulator, AT treatment, MmCpn inh)
c1ccc2c(c1)nc(N1CCCCC1)c1ccccc12	AT treatment 14µM
CC1CC(C)CN(C(=O)COC(=O)c2c[nH]c3ccccc23)C1 (stereo unspecified)	AT treatment 10µM (no result: Apoferritin bind)
COc1ccc(-c2sc3ccc(OC)cc3c2C#Cc2cncn2C)cc1	AT treatment 28µM (no result: Apoferritin bind)
Cc1ccccc1OCC(=O)Nc1ccccc1N1CCCCC1	AT treatment 32µM
CCOC(=O)C(Cc1nc(OCc2ccccc2)cc(OCc2ccccc2)n1)=NO	none (no result: AT treatment, Apoferritin bind, MmCpn inh)
Cc1ccc(-c2nnc(-c3cccc(NC(=O)c4cccs4)c3)o2)cc1	CCT modulator -44
COc1ccc(OCCCC(=O)Nc2cc([N+](=O)[O-])ccc2C)cc1	CCT modulator -44
COc1cc(/C=N/Nc2nc(=O)[nH]nc2C)ccc1O	none
CSc1nc(-c2ccccc2)nn1S(=O)(=O)c1ccccc1	CCT modulator -50 (no result: AT treatment)
O=C(Nc1nc(-c2cccs2)cs1)c1ccc(S(=O)(=O)N2CCCCC2)cc1	MmCpn inh 45µM
CCCCCC1CC(CC(=O)Nc2ccc([N+](=O)[O-])cc2)C(=O)O1 (stereo unspecified)	Apoferritin bind 16µM
Cc1ccc(C2(CCN)CCOC(C(C)C)C2)cc1 (stereo unspecified)	none
O=C(O)c1ccc(Nc2c3ccccc3nc3ccccc23)cc1	AT treatment 28µM
Cc1cc(C)cc(NC(=O)c2c(C)oc3nc(C)nc(N4CCCC4)c23)c1	none (no result: CCT modulator, AT treatment, MmCpn inh)
CC(NC(=O)COC(=O)/C=C/c1ccc(Cl)cc1)c1ccccc1 (stereo unspecified)	AT treatment 3.2µM
Cc1ccc(S(=O)(=O)Nc2cc(Cl)c3oc4c(c3c2)CCCC4)cc1	none (no result: CCT modulator, AT treatment, MmCpn inh)
CCOC(=O)CSc1nc(C)c(CC)c(C)c1C(N)=O	CCT modulator -62
Cc1ccc2c(c1)C(=O)CC(O)(C(F)(F)F)O2 (stereo unspecified)	AT treatment 3.5µM
CCOC(=O)c1cc(-c2ccccc2)sc1NC(=O)CC(C)C	none
CCCC[n+]1c2ccccc2cc2ccccc21	AT treatment inconclusive
CCOC(=O)c1cc(-c2ccccc2)sc1NC(=O)C(C)(C)C	CCT modulator -31
Cc1cc2n(n1)CCCN2C(=O)Nc1ccc(C)c(Cl)c1	none (no result: CCT modulator, AT treatment, MmCpn inh)
N#CC(c1ccccc1)c1ccc2c(C(F)(F)F)cc(C(F)(F)F)nc2n1 (stereo unspecified)	Apoferritin bind inconclusive (no result: AT treatment)
CC/C(=N\NC(=O)CSCc1ccccc1Cl)c1ccc2c(c1)OCCO2	Apoferritin bind inconclusive
CCOc1ccc(OCC)c(NC(=O)c2csc3c2CCCC3)c1	none (no result: CCT modulator, AT treatment, MmCpn inh)
Cc1cc(C(=O)N2CCCCCC2)cs1	none
COc1ccc(CNCCCC(=O)Nc2c(Cl)ccc(C)c2Cl)cc1OC	CCT modulator -48
O=C(Nc1ccc(S(=O)(=O)N2CCCCCC2)cc1)c1[nH]ncc1[N+](=O)[O-]	Apoferritin bind 13µM (no result: CCT modulator)
CC(C)c1nn2c(=O)cc(COC(=O)c3ccco3)nc2s1	none (no result: CCT modulator, AT treatment, MmCpn inh)
O=S(=O)(c1cccc(C(F)(F)F)c1)n1c(/C=C/c2ccccc2)nc2ccccc21	none (no result: CCT modulator, AT treatment, MmCpn inh)
COc1cc(C#Cc2c(-c3cncn3C)n(C)c3ccc(-c4cc(OC)c(OC)c(OC)c4)cc23)cc(OC)c1	none (no result: Apoferritin bind)
CS(=O)(=O)c1[nH]nc(-c2cccc(Cl)c2)c1C#N	AT treatment 40µM
CCCCCC(O)(c1ccccc1)C(CN1CCOCC1)c1ccccc1 (stereo unspecified)	AT treatment 32µM
CC(NC(=O)COC(=O)/C=C/c1cccc(F)c1)c1ccccc1 (stereo unspecified)	none (no result: Apoferritin bind)
CCOC(=O)Cc1ccc(NC(=O)N2CC(CC)Oc3ccccc32)cc1 (stereo unspecified)	none (no result: CCT modulator, AT treatment, MmCpn inh)
Cc1nnc(N2CCN(c3cccc(C(F)(F)F)c3)CC2)c2c1nnn2Cc1ccccc1	none (no result: CCT modulator, AT treatment, MmCpn inh)
O=C(N/N=C/C1CC2C=CC1C2)c1ccccc1O (stereo unspecified)	AT treatment 32µM
COc1ccccc1N(CC(=O)Nc1ccc2c(c1)OCO2)S(=O)(=O)c1ccc(C)cc1	none (no result: CCT modulator, AT treatment, MmCpn inh)
CCOC(=O)c1cc2c(C(F)(F)F)cc(-c3cccnc3)nc2o1	CCT modulator -32
COc1ccccc1OC(C)C(=O)Nc1nc(-c2ccc(S(=O)(=O)N3CCOCC3)cc2)cs1 (stereo unspecified)	MmCpn inh inconclusive
CCCNS(=O)(=O)c1ccc(OC)c(Cl)c1Cl	none
O=C(CCc1ccccc1)Nc1cc(Cl)ccc1O	Apoferritin bind 5.6µM
N[C@@]12CCc3nonc3[C@]1(O)CC(c1ccccc1)=[N+]2[O-]	CCT modulator -63
COc1cc2c(C(=O)O)c(C)n(-c3ccccc3)c2c2ccccc12	AT treatment inconclusive
COc1ccc(S(=O)(=O)NCCSC(C)(C)C)c(Cl)c1Cl	Apoferritin bind 16µM
CCc1nc(-c2ccc(-c3ccc(OC)cc3)nc2OC)no1	none
CC(=O)NC1C(=O)N=C(SCC(=O)Nc2ccc(C(F)(F)F)cc2Cl)NC1=O (stereo unspecified)	CCT modulator -53
